# Compound activity from PubChem BioAssay.
# The list is not random: actives were taken first. Their share in the collection is about 0.78%.
# RGS16-Gao = regulators of human RGS16-Galphao interaction | 220,000 tested, 0.38% active | O15492+P09471 | binding response (% of control), % at 10 µM | bead-based flow cytometry RGS16-Galphao binding, fluorescence; actives lie on both sides;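 note: Galphao activated by GDP with aluminum fluoride before binding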
# Target sequence (O15492 whole entry, looked up): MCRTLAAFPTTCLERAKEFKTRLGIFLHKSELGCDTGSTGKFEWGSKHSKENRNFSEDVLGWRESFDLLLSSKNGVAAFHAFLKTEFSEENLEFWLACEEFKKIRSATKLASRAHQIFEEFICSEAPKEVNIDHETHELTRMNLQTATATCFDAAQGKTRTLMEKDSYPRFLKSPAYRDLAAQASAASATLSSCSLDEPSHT
# Target sequence (P09471 whole entry, looked up): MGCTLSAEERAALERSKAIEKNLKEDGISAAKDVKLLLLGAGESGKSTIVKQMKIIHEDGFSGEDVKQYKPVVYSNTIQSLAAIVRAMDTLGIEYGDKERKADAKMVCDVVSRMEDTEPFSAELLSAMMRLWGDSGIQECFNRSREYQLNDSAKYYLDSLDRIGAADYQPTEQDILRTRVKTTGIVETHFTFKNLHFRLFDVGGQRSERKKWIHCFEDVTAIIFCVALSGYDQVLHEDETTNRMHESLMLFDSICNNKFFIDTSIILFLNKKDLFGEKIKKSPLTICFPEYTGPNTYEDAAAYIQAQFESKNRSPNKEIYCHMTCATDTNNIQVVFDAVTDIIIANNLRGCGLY
# RGS4-Gao reg = modulates binding of RGS4 to human Galphao. P09471. binding response (% of control), % at 10 µM. Multiplexed bead flow cytometry; actives lie on both sides. AID 1415. 220,000 tested, 0.33% active; in the data active = binding response below about 49% or above about 150%; inactive = in between;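 note: fluorescent Galphao activated with aluminum fluoride binding bead-coupled RGS4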
# Target sequence (P09471 whole entry, looked up): as above
# RGS8-Gao reg = human RGS8-Galphao interaction regulation | 220,000 tested, 0.34% active | response (percent of control binding), % at 10 µM | P09471 | multiplexed bead flow cytometry, RGS8-Galphao binding; actives lie on both sides; in the data active = response below about 60% or above about 140%; inactive = in between;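 note: Galphao activated as the GDP aluminium fluoride complex binding bead-coupled RGS8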
# RGS7-Gao = modulates binding of RGS7 to human Galphao; binding response (% of control), % at 10 µM; AID 1439; Multiplexed bead flow cytometry; actives lie on both sides; 220,000 tested, 0.35% active; in the data active = binding response below about 49% or above about 150%; inconclusive = no clear call, values can overlap the other calls; inactive = in between;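 note: fluorescent Galphao held in activated GDP-AlF4 state binding bead-coupled RGS7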
# RGS-Gao = RGS4-Galphao interaction regulator (human); shares compounds with RGS16-Gao; AID 1504; multiplexed bead flow cytometry, RGS–Galpha-o binding; RGS4–Galpha-o binding response, % at 10 µM; 1,600 tested, 99% active;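 note: fluorescently labeled Galpha-o bound to GDP with aluminium fluoride binding biotinylated RGS beads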
# Avidin counter = counter-screen: compounds disrupting biotin binding to avidin beads; inhibition, % at 10 µM; streptavidin beads, fluorescein-biotin binding, flow cytometry; 1,700 tested, under 10 active; AID 1783; shares compounds with RGS16-Gao;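 active = inhibition above 50%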;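 note: median green fluorescence of gated singlet beads compared with DMSO control wells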
# RGS8-Gao confirm = confirmation of regulators of human RGS8-Galphao interaction; shares compounds with RGS16-Gao; bead-based flow cytometry RGS8-Galphao binding, fluorescence; actives lie on both sides; binding response (% of control), % at 10 µM; 1,700 tested, 3% active; AID 1836; in the data active = binding response below about 72% or above about 130%; inactive = in between;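 note: Galphao activated as GDP AlF4 complex before binding bead RGS8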
# RGS7-Gao single = RGS7-Galphao interaction regulation, single point confirmation; AID 1837; response (percent of control binding), % at 10 µM; shares compounds with RGS16-Gao; 1,700 tested, 7.8% active; bead-based flow cytometry RGS7-Galphao binding; actives lie on both sides; in the data active = response below about 75% or above about 130%; inactive = in between;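 note: fluorescent Galphao activated with GDP and aluminum fluoride binding bead-coupled RGS7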
# RGS16-Gao single = RGS16-Galphao interaction regulation, single point confirmation | bead-based flow cytometry, RGS16-Galphao binding; actives lie on both sides | 1,700 tested, 4% active | response (% of control binding), % at 10 µM | AID 1838 | shares compounds with RGS16-Gao; in the data active = response below about 74% or above about 130%; inactive = in between;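 note: Galphao activated as the GDP aluminium fluoride complex binding bead-coupled RGS16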
# RGS4-Gao confirm = confirmation of regulators of human RGS4-Galphao interaction; shares compounds with RGS16-Gao; RGS4-Galphao binding, multiplexed bead flow cytometry; actives lie on both sides; binding response (% of control), % at 10 µM; 1,700 tested, 4% active; AID 1840; in the data active = binding response below about 74% or above about 130%; inactive = in between
# RGS19-Gao single = confirmation of regulators of human RGS19-Galphao interaction. shares compounds with RGS16-Gao. bead-based flow cytometry RGS19-Galphao binding; actives lie on both sides. response (percent of control binding), % at 10 µM. 1,700 tested, 5% active. AID 1841; in the data active = response below about 50% or above about 160%; inactive = in between
# Numbers stand for hits; – = inactive; ? = inconclusive; · = no result shown; [ ] = another dose, or the depositor's remark. Unless noted, the rule behind the calls is not given here.
SMILES,RGS16-Gao,RGS4-Gao reg,RGS8-Gao reg,RGS7-Gao,Avidin counter,RGS8-Gao confirm,RGS7-Gao single,RGS16-Gao single,RGS4-Gao confirm,RGS19-Gao single,others
N#Cc1c(C(F)(F)F)cc(C2CC2)[nH]c1=O,–,–,–,184[activator],–,–,–,–,–,–,RGS-Gao=109
COc1ccc(CNC(=O)CCSCc2cccc(Cl)c2)cc1,–,157[activator],–,177[activator],–,–,–,–,–,–,
COc1ccc(Cl)cc1S(=O)(=O)N1CCCC1,·,·,·,·,–,–,–,–,–,–,
CCOC(=O)CN1C(c2ccc(O)cc2)Nc2ccc(Br)cc2C1c1ccccc1 (stereo not drawn),14,–,–,–,–,–,–,–,–,–,RGS-Gao=85
COC(=O)c1cccc(NC(=O)c2nn(C(C)C)c(=O)c3ccccc23)c1,–,–,–,–,·,·,·,·,·,·,
Cc1sc(N)c(C(=O)c2ccccc2)c1C,–,–,–,253[activator],–,–,–,–,–,–,RGS-Gao=126
CCN(CC)S(=O)(=O)c1cccc(C(=O)N/N=C/c2ccc(O)c(O)c2O)c1,–,43,51,31,–,64,61,57,63,16,
Cc1nc(NCCN2CCOCC2)c2nnn(Cc3ccccc3Cl)c2n1,–,–,–,–,·,·,·,·,·,·,
CCCCC(=O)Nc1cccc(C(C)O)c1 (stereo not drawn),–,–,–,–,·,·,·,·,·,·,
Cc1ccc(Cn2nnc3c(=O)[nH]c(C4CCCN(S(=O)(=O)c5ccccc5)C4)nc32)cc1 (stereo not drawn),-107,–,–,–,–,–,–,–,–,–,RGS-Gao=73
Oc1ccc(/C=N/Nc2ncnc3nc[nH]c23)cc1,–,37,52,?,–,–,–,–,–,–,
CCN1CC(CNCc2cn(-c3ccc(OC)cc3)nc2-c2ccccc2Cl)CC1=O (stereo not drawn),–,48,57,39,–,–,–,–,–,–,
COc1cccc(N2CCN(Cc3nnnn3C3CCCCC3)CC2)c1,–,–,–,–,·,·,·,·,·,·,
O=Cc1ccc(-c2ccc(Cl)cc2Cl)[nH]1,15,26,26,16,–,–,–,–,–,–,
Cc1ccc(-c2nn(CCC(=O)O)cc2CCC(=O)O)cc1,–,–,–,–,·,·,·,·,·,·,
C/C(=N/NC(=O)c1cc(-c2ccc(Br)s2)[nH]n1)c1ccco1,–,–,–,–,·,·,·,·,·,·,
COCCN1Cc2cccc(C(=O)Nc3ccc(C)cc3)c2C1=O,–,–,–,–,·,·,·,·,·,·,
CCC(C)NC(=O)CCC(=O)NNc1nc2ccccc2c2nc(C)nn12 (stereo not drawn),–,–,–,–,·,·,·,·,·,·,
Cc1cc(NC(=O)C2CC(=O)OC2c2ccccc2)no1 (stereo not drawn),–,–,–,–,·,·,·,·,·,·,
CCS(=O)(=O)c1cc([N+](=O)[O-])c(Sc2ccccc2NC(C)=O)s1,9.3,17,21,?,–,63,–,58,–,10,
CCOc1ccc(N=C2NC(=O)C(CC(=O)Nc3ccc(OC)cc3)S2)cc1 (stereo not drawn),–,–,–,–,·,·,·,·,·,·,
CCOC(=O)c1c(C)[nH]c(C(=O)CSc2nnc(-c3ccncc3)n2CC)c1C,–,–,–,–,·,·,·,·,·,·,
Cc1cc(C)c(C#N)c(N)n1,·,·,·,·,–,–,–,–,–,–,
Cc1ccc(-c2cc(C(F)(F)F)c(C#N)c(=O)[nH]2)cc1,–,–,–,–,·,·,·,·,·,·,
CCN1CCN(C(=O)C2CCN(S(=O)(=O)c3cccc4cccnc34)CC2)CC1,192[activator],–,–,–,–,–,–,–,–,–,RGS-Gao=104
SMILES,RGS16-Gao,RGS4-Gao reg,RGS8-Gao reg,RGS7-Gao,Avidin counter,RGS8-Gao confirm,RGS7-Gao single,RGS16-Gao single,RGS4-Gao confirm,RGS19-Gao single,others
CCOc1ccc(Br)cc1-c1noc(-c2cccs2)n1,–,21,8.4,12,–,–,–,–,–,–,
CCCN1CNC(=S)N(c2ccccc2OC)C1,–,–,–,–,·,·,·,·,·,·,
CCN(CC)S(=O)(=O)c1cccc(-c2nnc(SCC(=O)NC)n2CCc2ccccc2)c1,–,–,–,246[activator],–,–,–,–,–,–,RGS-Gao=128
COc1ccc(-n2c(N)c(C(=O)Nc3c(C)n(C)n(-c4ccccc4)c3=O)c3nc4ccccc4nc32)cc1,288[activator],315[activator],141[activator],?,–,–,–,–,–,–,
O=C(CSc1nn(-c2ccc(F)cc2)c(=S)s1)NC(=O)NCc1ccco1,19,–,–,–,–,–,–,–,–,–,RGS-Gao=74
O=C(NNc1ncccc1-n1cccc1)c1ccc(Cl)cc1,–,–,–,?,·,·,·,·,·,·,
COc1cc(OC)cc(-c2n[nH]c(=S)n2-c2ccc3c(c2)OCO3)c1,21,–,–,–,–,–,–,–,–,–,RGS-Gao=101
Cc1cc(C)c(C#N)c(SCCS(=O)(=O)c2ccc(Cl)cc2)n1,–,–,–,?,·,·,·,·,·,·,
COc1cc(C(=O)Nc2ccc(N(C)C)cc2)cc(OC)c1OC,–,–,–,–,·,·,·,·,·,·,
Cc1nc2ccccn2c1C(=O)/C=C/c1cccc([N+](=O)[O-])c1,–,–,–,?,·,·,·,·,·,·,
Cc1ccc(N2C(=O)CC(NNc3nc4ccccc4s3)C2=O)cc1 (stereo not drawn),–,19,34,33,–,–,–,–,–,–,
O=C(C1CCN(S(=O)(=O)c2cccc3cccnc23)CC1)N1CCN(c2ccccc2)CC1,–,–,–,–,·,·,·,·,·,·,
Cn1cc(SCC(=O)N2CCCc3ccccc32)c2ccccc21,–,–,–,–,·,·,·,·,·,·,
C#Cc1ccc([C@H]2C=C(C(=O)NCc3ccccc3)O[C@@H](OCC)[C@@H]2CCCO)cc1,–,–,–,–,·,·,·,·,·,·,
C/C(=N/NC(=O)Cc1cc(=O)[nH][nH]1)c1ccc([N+](=O)[O-])cc1,–,–,–,–,·,·,·,·,·,·,
O=C(COC(=O)Cc1cccc(C(F)(F)F)c1)Nc1ccc2c(c1)OCCO2,–,–,–,–,·,·,·,·,·,·,
CSC1=NC(=O)/C(=C\c2cccc3ccccc23)S1,–,–,–,223[activator],–,–,–,–,–,–,RGS-Gao=124
